From PubChem BioAssay AID540275 (National Center for Advancing Translational Sciences (NCATS), 2011) come the findings set out here.

Structures are written as SMILES. Hit rate of the full screen: of about 320,000 compounds, about 620 (0.19%) were called active. About 6% were inconclusive and are not listed. The sample holds actives, similar compounds and a random draw of the others, so the mix is not that of the screen. Values without a mark were called inactive. Rule as the data show it: active = activation above about 80%; inconclusive = between about 30% and that limit; inactive = weaker than that.

Sequence of Transient receptor potential cation channel subfamily V member 1 (Homo sapiens) (Q8NER1 whole entry, looked up): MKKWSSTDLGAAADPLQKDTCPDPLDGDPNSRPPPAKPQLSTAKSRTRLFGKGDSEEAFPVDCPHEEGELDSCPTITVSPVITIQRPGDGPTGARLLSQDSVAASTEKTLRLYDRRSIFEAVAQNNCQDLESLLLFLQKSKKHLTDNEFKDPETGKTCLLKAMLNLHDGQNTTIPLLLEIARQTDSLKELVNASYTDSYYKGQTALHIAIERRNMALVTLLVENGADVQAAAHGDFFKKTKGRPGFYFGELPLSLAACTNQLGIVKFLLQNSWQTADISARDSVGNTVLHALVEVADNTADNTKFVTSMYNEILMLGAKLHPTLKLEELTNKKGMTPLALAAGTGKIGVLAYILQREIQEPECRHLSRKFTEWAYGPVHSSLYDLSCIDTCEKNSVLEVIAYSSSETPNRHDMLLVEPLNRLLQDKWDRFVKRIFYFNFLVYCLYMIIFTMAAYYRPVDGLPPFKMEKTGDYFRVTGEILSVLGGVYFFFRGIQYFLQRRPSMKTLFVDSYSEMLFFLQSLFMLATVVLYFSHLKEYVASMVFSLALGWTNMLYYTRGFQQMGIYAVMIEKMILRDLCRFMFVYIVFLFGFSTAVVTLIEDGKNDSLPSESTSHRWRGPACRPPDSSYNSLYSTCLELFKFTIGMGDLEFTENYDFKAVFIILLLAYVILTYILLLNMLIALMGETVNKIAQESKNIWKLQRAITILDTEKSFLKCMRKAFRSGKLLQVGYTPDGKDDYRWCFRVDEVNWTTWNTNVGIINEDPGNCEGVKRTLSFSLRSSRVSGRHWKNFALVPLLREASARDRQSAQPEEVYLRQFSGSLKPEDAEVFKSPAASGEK

The target in the assay is Transient receptor potential cation channel subfamily V member 1 (Homo sapiens) (UniProt Q8NER1). Put plainly: HTS Assay for Compounds that Act as Agonists of the Vanilloid Receptor 1. Also: 0% is about no effect. The conditions noted are these: TRPV1-expressing cells, Fluo-8 calcium influx, agonist mode; at 8.33 µM; active compounds read high. From the text:
The transient receptor potential ion channel, family V, number 1, (TRPV1) is one of the most important molecular transducers of painful stimuli and a potential target for analgesic drug development. Although recent clinical trials with orthosteric antagonists have not produced a successful drug because of a hyperthermia side effect and their tendency to block thermal noxious pain, this ion channel is undeniably well placed in the pain pathway, and the idea of blocking pain signals before they enter the CNS is an excellent concept and of proven efficacy when TRPV1 agonists are used. We propose a new approach involving allosteric modulation to impose an activity-dependent constraint within the context of inflammation and tissue damage that would alter the responsiveness of the channel in a way that an orthosteric vanilloid antagonist cannot achieve. We believe that the allosteric modulator approach has not been explored for this target. The main goal of this proposal is to identify additional, new, potent allosteric modulators of TRPV1 that can be used to investigate TRPV1 function. Our recent report provides evidence of proof of concept, but the compounds are just at the edge of utility in terms of potency. […] The question of whether they can be used as analgesic agents is complex, but if suitable compounds are identified then testing for analgesic properties will be conducted. NIH Chemical Genomics Center [NCGC] NIH Molecular Libraries Probe Centers Network [MLPCN] MLPCN Grant: MH089480-1A1 Assay Submitter (PI): Michael Iadarola, National Institute of Dental and Cranofacial Research
Upon TRPV1 activation in TRPV1 cells, the channel opens and extracellular cations flow through the channel into the cytosol. A calcium binding dye (Fluo-8) becomes fluorescent when bound to calcium. This dye is pre-loaded into cells and is used as a marker for calcium influx. The amount of accumulated calcium is precisely quantified using the FDSS kinetic reader and the calcium dye. For the HTS assay, freshly prepared cells are plated at a density of 2000/well in 3 ul medium in 1536-well plates and cultured overnight at 35.5C. Cells will be loaded with 1 ul of the homogeneous calcium dye (ABD Bioquest) at room temperature for 40 to 90 minutes. Plates will be loaded into the FDSS kinetic reader and a 1 sec / cycle for 10 second baseline signal will be measured. Compound library will then be added with a pintool at 23 nl and measured kinetically for 3 minutes. This portion of the read is considered the agonist portion of the screen. Following the 3 minutes of incubation, an on board pipettor will deliver 1 ul of capsaicin for a final concentration equal to the EC20. Signal will be measured kinetically for an additional 2 minutes. This portion of the read is considered the allosteric enhancer portion of the screen. The FDSS reader has a standard filter set capable of measuring calcium bound Fluo-8 (ex=480 and em=520 nm).
In the case of `N#Cc1cccc(NC(=O)C2CCCN(C(=O)c3ccc(Cl)cc3)C2)c1` (stereo not drawn), the activation was 11.9%.

`CC(=O)Nc1ccc(S(=O)(=O)NC(C)C(=O)OCCOc2ccc(F)cc2)cc1` (stereo not drawn): the activation is 3.17%.

With `CN(c1ccccc1)S(=O)(=O)c1cccc(NC(=O)Cc2ccc(Cl)cc2)c1`, the activation is 6.78%.

Regarding `Oc1ccc(Cl)cc1C1C=C(c2ccc3c(c2)OCO3)NC(c2c(F)cccc2Cl)N1` (stereo not drawn), the activation was 2.17%.

Take `Cc1ncoc1C(=O)NCCC(c1ccccc1)c1ccccc1`: the activation was 98.7% (active).

Regarding `CN1CCN(S(=O)(=O)c2ccc(N3CCN(c4ccccc4O)CC3)c([N+](=O)[O-])c2)CC1`, the activation was 4.24%.

For `COc1ccc(NC(=O)COC(=O)c2n[nH]c3ccccc23)c(OC)c1`, the activation was 2.58%.

With `O=S(=O)(c1cccs1)N1CCN(CCOc2ccccc2)CC1`, the activation was 10.7%.

Consider `O=S(=O)(Nc1ccc2nc(N3CCOCC3)sc2c1)c1ccccc1`, for which the activation is -3.63%.

`O=C(CSc1ccccc1)Nc1cccc(S(=O)(=O)N2CCCCC2)c1`: the activation was 21.4%.

Consider `CCN(CC)c1ccc(NC(=O)c2ccc(Cl)nc2)cc1`, for which the activation is 82% (active).

Take `CCCCN(C(=O)c1ccc2ccccc2c1)c1c(N)n(CCCC)c(=O)[nH]c1=O`: the activation is -2.14%.

Consider `COc1ccc(CSc2nc(N3CCOCC3)c3c(c2C#N)CC(C)(C)OC3)cc1`, for which the activation is 80.5% (active).

With `O=C1C=C(c2cccc(Cl)c2O)C[C@@H](c2ccc(F)cc2)C1`, the activation is 15.9%.

Turning to `O=C(NCC(=O)N1CCCCCCC1)c1ccccc1Cl`, the activation is 4.74%.

In the case of `Cc1nc2c(c(=O)n1Cc1ccco1)c1nc3ccccc3nc1n2Cc1ccccc1`, the activation was 1.97%.

In the case of `COc1ccc(S(=O)(=O)Nc2cccc3cccnc23)c(N)c1`, the activation is 7.86%.

With `O=C(CN1CCc2ccccc2C1)Nc1cccc(S(=O)(=O)N2CCOCC2)c1`, the activation was 13.1%.

On to `CO[C@H]1[C@@H]2C=CO[C@@H](O[C@H]3O[C@@H](CO)[C@H](O)[C@@H](O)[C@@H]3O)[C@@H]2[C@@]2(CO)O[C@@H]12`, for which the activation was -3.6%.

Regarding `Cc1ccc(NC(=O)c2cccc(S(=O)(=O)N3CCCc4ccccc43)c2)nc1`, the activation was 21.4%.

As to `COc1ccc2nc(NC(=O)c3ccc(Br)s3)sc2c1`, the activation is 97.1% (active).

For `COc1cc(OC)c(N2CC(C(=O)Nc3cc(Cl)ccc3N3CCOCC3)CC2=O)cc1Cl` (stereo not drawn), the activation is 1.31%.

`O=C(Nc1cc(-c2ccccc2)nn1-c1ccccc1F)c1ccc([N+](=O)[O-])cc1`: the activation was -1.91%.

Consider `Cc1cccn2c(=O)c3cc(C(=O)NCCN4CCOCC4)c(=N)n(Cc4cccnc4)c3nc12`, for which the activation was 22.9%.

With `CCCCc1ccc(NS(=O)(=O)c2cccc(C(=O)N3CCCN(C)CC3)c2)cc1`, the activation was -2.57%.

As for `Cc1ccccc1S(=O)(=O)N1[C@@H](c2cccc(Cl)c2)C(C(=O)O)=CC[C@H]1c1ccc(Cl)cc1`, the activation was -4.35%.

As for `Cc1cc(C)c(CN2CCN(C(=O)Cn3ccc(NC(=O)OCc4ccccc4)nc3=O)CC2)c(C)c1`, the activation was 1.97%.

On to `CC(C)(C)c1ccc(C(=O)NCCC(=O)NCc2ccco2)cc1`, for which the activation is 25%.

As for `O=C(c1ccc(Cl)c(S(=O)(=O)N2CCCCCC2)c1)N1CCN(c2ccc(O)cc2)CC1`, the activation is 13.5%.

Take `O=C(Nc1ccc(F)cc1)c1cc2c(s1)CCCC2`: the activation is 87.7% (active).

As for `CCOC(=O)c1ccccc1NC(=O)COC(=O)C(Cc1c[nH]c2ccccc12)NC(C)=O` (stereo not drawn), the activation was 17.5%.

`CC1CCN(C2=NC(=O)/C(=C/c3ccc(O)cc3)S2)CC1`: the activation was 2.66%.

With `O=C1NCCn2nc3ccccc3c21`, the activation was -1.33%.

As to `COc1ccc(C)cc1NC(=O)CN1c2cccc3cccc(c23)S1(=O)=O`, the activation is -0.498%.

For `C=C(C)CNc1cc(S(=O)(=O)N2CCOCC2)ccc1Oc1ccccc1`, the activation was -6.07%.

For the compound `COc1cccc(C(=O)Nc2nc3ccc(S(C)(=O)=O)cc3s2)c1`, the activation is -1.41%.

For the compound `CCOC(=O)[C@@H]1[C@H]2COc3cc(OC)ccc3[C@@H]2N2C(=O)N(c3cccc(C)c3)C(=O)[C@@]12C`, the activation is 2.6%.

As for `CC(C)N(C(=O)CN1CCN(S(=O)(=O)c2ccc(Br)s2)CC1)C(C)C`, the activation is 17.4%.

With `O=C(C1CC(=O)N(C2CCCC2)C1)N1CCN(c2cccc(C(F)(F)F)c2)CC1` (stereo not drawn), the activation is 9.27%.

`CN(C)C(=O)c1ccc(NC(=O)COC(=O)c2cc3c(s2)CCCCC3)cc1`: the activation is 1.68%.

Regarding `CCOc1ccc(CCNC(=O)COC(=O)c2c(OC)cccc2OC)cc1OCC`, the activation is -2.55%.

In the case of `O=C(Nc1ccncc1)c1cc(-c2ccccn2)nc2ccc(Br)cc12`, the activation is 0.349%.

As for `C=CCOc1ccc(/C=C/C(=O)OCC(=O)NC(C)c2ccc(F)cc2)cc1` (stereo not drawn), the activation is 0.454%.

As for `CCOC(=O)[C@@H]1[C@H]2COc3cc(OC)ccc3[C@H]2N2C(=O)N(c3ccc(F)cc3)C(=O)[C@]12C`, the activation was -1.09%.

As to `Cc1cccc(C)c1NC(=O)COC(=O)c1c(C)nn(-c2ccccc2)c1C`, the activation was 0.597%.

Regarding `CC(NC(=O)COC(=O)c1ccc(Cl)cc1O)c1ccc(F)cc1` (stereo not drawn), the activation is 96.5% (active).

Regarding `COc1cc(OC)cc(-c2c(-c3cccs3)c3cc(-c4ccc(OC)cc4F)ccc3n2C)c1`, the activation was -2.36%.

As for `CC1Cc2ccccc2N1S(=O)(=O)c1cccc(C(=O)NCC(c2ccco2)N2CCCC2)c1` (stereo not drawn), the activation is 0.253%.

Turning to `CC1CCc2sc(C(=O)NCC(c3ccco3)N3CCCCC3)cc2C1` (stereo not drawn), the activation was 26.2%.

With `C/C(=N\NC(=O)c1cccc(N2CCCC2=O)c1)c1ccc(N)cc1`, the activation is -0.551%.

For the compound `CC(C)c1ccc(S(=O)(=O)N2CCN(C(C)C(=O)NC3CCCC3)CC2)cc1` (stereo not drawn), the activation was 10.1%.

Consider `CCCCN(CC(=O)Nc1cccc(S(=O)(=O)N2CCCC2)c1)Cc1nc2ccccc2c(=O)[nH]1`, for which the activation was 26.8%.

With `O=C(c1cc(COc2cccc(C(F)(F)F)c2)on1)N1CCSCC1`, the activation is 81.1% (active).

As for `Cc1ccc(C2=NN(C)c3nc4ccccc4n3C2)cc1`, the activation was 84.2% (active).

`COc1cccc(N2CCN(CC(=O)Nc3ccnn3C3CCCC3)CC2)c1`: the activation was 1.23%.

With `CC(C)CCN1CCC(C)(NC(=O)c2ccccc2)C1=O` (stereo not drawn), the activation was -3.6%.

In the case of `CCN(CC(=O)Nc1ccc(OC)cc1)C(=O)CSCc1ccc(C)cc1`, the activation is 12.3%.

Regarding `O=C(O)/C=C/c1cn(Cc2ccccc2)nc1-c1cccs1`, the activation is 2.25%.

Consider `O=C(NCCc1ccc(F)cc1)c1ccc(S(=O)(=O)N2CCCCC2)cc1`, for which the activation is 28.8%.

Consider `COc1ccc(NC(=O)Cn2cc(C(=O)c3ccncc3)c(=O)c3cc(C)ccc32)cc1Cl`, for which the activation is 3.63%.

Consider `Cc1ccc2nc(-c3ccncc3)cc(C(=O)Nc3ccc4c(c3)OCCO4)c2c1`, for which the activation was -2.26%.

On to `Cc1ccc(NC(=O)CCCNC(=O)c2ccc(Cl)cc2)cc1S(=O)(=O)N1CCCCC1`, for which the activation was 6.66%.

On to `CCOc1ccc(OCC(=O)OC(C)C(=O)NC2CCCCC2C)cc1` (stereo not drawn), for which the activation was 11.7%.

For `CC(=O)c1c(C)[nH]c(C(=O)COc2ccc3c(C)cc(=O)oc3c2)c1C`, the activation was -2.89%.

As to `COc1cc(/C=N/NC(=O)c2ccc(N3CCCC3=O)cc2)ccc1O`, the activation was 82.8% (active).

For the compound `Cc1ccc(S(=O)(=O)NCCC(=O)NCc2ccc(Cl)cc2)cc1C`, the activation was 21.8%.

In the case of `Cc1ccc(S(=O)(=O)N2CC(O)C[C@H]2C(=O)OCC(=O)Nc2ccc(N3CCOCC3)cc2)cc1C` (stereo partly drawn), the activation is -0.193%.

Turning to `CCCCn1nc(C(=O)Nc2cccc(C(=O)NC3CC3)c2)c2ccccc2c1=O`, the activation was 17.8%.

`Oc1ccc(Cl)cc1C1C=C(c2ccc3c(c2)OCO3)NC(c2ccc(F)c(Br)c2)N1` (stereo not drawn): the activation was 6.1%.

Turning to `Cc1cc(C(=O)COc2ccccc2Cl)c(C)n1C1CC1`, the activation is 26.9%.

On to `CC(C)n1ncc2c(C(=O)NCc3ccccc3CN(C)C)cc(C3CC3)nc21`, for which the activation was 1.42%.

In the case of `Cc1ccc(S(=O)(=O)N(C)C)cc1NC(=O)CN1c2cccc3cccc(c23)S1(=O)=O`, the activation was -5.6%.

With `O=C(CSC(=S)N1CCOCC1)c1cc(Br)cc(Br)c1O`, the activation is -0.207%.

Consider `Cc1cccc(C(=O)Nc2ccc(CC(=O)O)cc2)c1`, for which the activation was 1.02%.

As for `CCOc1cc(NC(=O)Nc2ccccc2)c(OCC)cc1NC(=O)CC`, the activation is 3.84%.

With `COc1ccc([C@H]2CC(=O)C=C(/C=C/c3ccc(Cl)cc3)C2)cc1`, the activation was 6.1%.

Turning to `COc1cc2ccccc2cc1C(=O)N1CCOCC1`, the activation is -0.849%.

With `S=C(NNC(=S)NC1CC2C=CC1C2)NC1CC2C=CC1C2` (stereo not drawn), the activation is 1.8%.

On to `Nc1cc(N)nc(SCC(=O)Nc2cccc(S(=O)(=O)N3CCCCC3)c2)n1`, for which the activation is 1.32%.

As for `COc1cccc2cc(C(C)N(CCCN3CCOCC3)C(=O)Nc3ccc(Cl)cc3)oc12` (stereo not drawn), the activation was 85.6% (active).

Regarding `O=c1c2ccccc2ccc2ccc(P(=O)(O)O)cc12`, the activation is -0.0431%.

As to `Cc1cccc(Nc2nnc(SCC(=O)c3c(N)n(C4CC4)c(=O)[nH]c3=O)s2)c1C`, the activation is -1.01%.

As to `COc1ccc(C(=O)N2CCN(c3ncccn3)CC2)cc1S(=O)(=O)N1CCOCC1`, the activation was 4.11%.

In the case of `CCOC(=O)CSc1nc(N2CCOCC2)c2c(c1C#N)CC(C(C)C)OC2` (stereo not drawn), the activation is 17.3%.

As for `CCc1noc(C)c1C(=O)Nc1nc2ccc(OC)cc2s1`, the activation was 8.32%.

With `O=C(NC1CC1)c1ccc(-c2ccccc2)cc1`, the activation was 83% (active).

`O=C(CNS(=O)(=O)c1ccc2c(c1)OCCCO2)N1CCN(c2ccc(F)cc2)CC1`: the activation was -2.51%.

In the case of `CC(C)N(Cc1nnc(-c2ccccc2Br)o1)C(=O)c1cc(Cl)nc2ccccc12`, the activation is 9.24%.
